# Measured values as given in PubChem BioAssay.
# Results filed as inconclusive are left out. Activity calls are given as the source filed them. Unless noted, cut-off not given; nearly all actives show AC50 up to about 26 µM.
# What was measured:
# [1] = viability loss in pontine glioma line – cell-based, SU-DIPG-XXV, MIPE5.0, CellTiter-Glo, qHTS, dose response (AID 1347065); conditions: CellTiter-Glo ATP luminescence;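 further: cells exposed to compound for 48 hours before ATP readout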
# [2] = growth inhibition of DIPG cells – cell-based, MIPE5.0 library, qHTS (AID 1347068; cut-off not given, nearly all actives have IC50 up to about 30 µM;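 on IC50: cells exposed to compound for 48 hours before viability readout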); conditions: SU-DIPG-XXV viability
# [3] = JHH-DIPG-1 glioma cell viability, MIPE5.0 library, CellTiter-Glo luminescence, qHTS (AID 1347067); conditions: JHH-DIPG-1 glioma viability, CellTiter-Glo ATP luminescence;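 further: cells exposed to compound for 48 hours before readout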
# [4] = viability loss with induced miR-34 in A549 – imaging, A549 dox-inducible miR-34, nuclei and caspase counts, primary screen (AID 1347080;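 active means compounds whose cell count with miR-34 switched on is under 0.7 times the count with it off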); conditions: A549 miR-34 inducible, Hoechst nuclei count, 48 h
# [5] = compounds altering HSF1 focus formation in cells – imaging, Selleck Cancer Library (AID 1347162; in the data active means plate-normalised HSF1 focus index below about 0.46); conditions: human cells, HSF1 nuclear foci imaging, at 10 µM; SSMD: measured here: HSF1 foci SSMD mean; cell count: measured here: cell number; plate-normalised HSF1 focus index: stronger effect = lower value
# [6] = MELAS cybrid and Rieske KO viability enhancers – cell-based, MELAS cybrids, Rieske KO mouse fibroblasts, CellTiter-Glo, primary screen (AID 1508586;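 active means mean z-score across replicates of 1.96 or higher in either the MELAS or the Rieske mutant cell line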;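 further: z relative to plate mean and SD of compound and empty wells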); conditions: low glucose
# [7] = drug combination growth inhibition, ovarian cancer – cell-based, oncology-focused library, rucaparib conditional, profiling panel (AID 1508598;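 active means normalized viability below 100% at a tested concentration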); conditions: patient-derived ovarian cancer cells, CellTiter-Glo viability, 144 h, stronger effect = lower value
smiles,measurement,setting,value
Clc1cc2c(NC3CCCC3)nnc(-c3ccncc3)c2cc1Cl,AC50,[1],23.5 µM (active)
same,outcome,[2],inactive
O=C(Nc1ccc(OC(F)(F)F)cc1)c1sccc1NCc1ccnc2ccccc12,AC50,[1],16.6 µM (active)
same,AC50,[3],5.9 µM (active)
same,outcome,[2],inactive
same,fold change,"[4]; stronger effect = lower value, cell number ratio, induced over uninduced",0.889 (inactive)
same,fold change,[4]; measured here: relative caspase fold change +Dox/-Dox,1.05
same,cell count,"[4]; measured here: total cells with miR-34 induction, stronger effect = lower value",4270
same,cell count,[4]; measured here: total cells without miR-34 induction,4800
same,SSMD,[5],2.93
same,cell count,[5],7420
same,plate-normalised HSF1 focus index,[5],1.18 (inactive)
same,z-score,"[6]; MELAS cybrid survival, CellTiter-Glo 48 h, stronger effect = higher value",-0.433 (inactive)
same,z-score,"[6]; Rieske KO mouse fibroblast survival, CellTiter-Glo 72 h",0.766
same,viability,"[7]; at 0.000305 µM, OCI-C5x cells, with rucaparib 10 µM, 100% = cells with rucaparib alone",104% (inactive)
same,viability,"[7]; at 0.000305 µM, OCI-C5x cells, without rucaparib",102% (inactive)
same,viability,"[7]; at 0.000305 µM, OCI-P5x cells, with rucaparib 20 µM, 100% = cells with rucaparib alone",79.8% (active)
same,viability,"[7]; at 0.000305 µM, OCI-P5x cells, without rucaparib",88.5% (active)
same,viability,"[7]; at 0.00122 µM, OCI-C5x cells, with rucaparib 10 µM, 100% = cells with rucaparib alone",108% (inactive)
same,viability,"[7]; at 0.00122 µM, OCI-C5x cells, without rucaparib",110% (inactive)
same,viability,"[7]; at 0.00122 µM, OCI-P5x cells, with rucaparib 20 µM, 100% = cells with rucaparib alone",76.7% (active)
same,viability,"[7]; at 0.00122 µM, OCI-P5x cells, without rucaparib",81.1% (active)
same,viability,"[7]; at 0.00488 µM, OCI-C5x cells, with rucaparib 10 µM, 100% = cells with rucaparib alone",98.6% (active)
same,viability,"[7]; at 0.00488 µM, OCI-C5x cells, without rucaparib",105% (inactive)
same,viability,"[7]; at 0.00488 µM, OCI-P5x cells, with rucaparib 20 µM, 100% = cells with rucaparib alone",79.8% (active)
same,viability,"[7]; at 0.00488 µM, OCI-P5x cells, without rucaparib",79.7% (active)
same,viability,"[7]; at 0.0195 µM, OCI-C5x cells, with rucaparib 10 µM, 100% = cells with rucaparib alone",108% (inactive)
same,viability,"[7]; at 0.0195 µM, OCI-C5x cells, without rucaparib",113% (inactive)
same,viability,"[7]; at 0.0195 µM, OCI-P5x cells, with rucaparib 20 µM, 100% = cells with rucaparib alone",81% (active)
same,viability,"[7]; at 0.0195 µM, OCI-P5x cells, without rucaparib",79% (active)
same,viability,"[7]; at 0.0781 µM, OCI-C5x cells, with rucaparib 10 µM, 100% = cells with rucaparib alone",108% (inactive)
same,viability,"[7]; at 0.0781 µM, OCI-C5x cells, without rucaparib",113% (inactive)
same,viability,"[7]; at 0.0781 µM, OCI-P5x cells, with rucaparib 20 µM, 100% = cells with rucaparib alone",111% (inactive)
same,viability,"[7]; at 0.0781 µM, OCI-P5x cells, without rucaparib",108% (inactive)
same,viability,"[7]; at 0.313 µM, OCI-C5x cells, with rucaparib 10 µM, 100% = cells with rucaparib alone",98.2% (active)
same,viability,"[7]; at 0.313 µM, OCI-C5x cells, without rucaparib",110% (inactive)
same,viability,"[7]; at 0.313 µM, OCI-P5x cells, with rucaparib 20 µM, 100% = cells with rucaparib alone",107% (inactive)
same,viability,"[7]; at 0.313 µM, OCI-P5x cells, without rucaparib",110% (inactive)
same,viability,"[7]; at 1.25 µM, OCI-C5x cells, with rucaparib 10 µM, 100% = cells with rucaparib alone",94.5% (active)
same,viability,"[7]; at 1.25 µM, OCI-C5x cells, without rucaparib",107% (inactive)
same,viability,"[7]; at 1.25 µM, OCI-P5x cells, with rucaparib 20 µM, 100% = cells with rucaparib alone",103% (inactive)
same,viability,"[7]; at 1.25 µM, OCI-P5x cells, without rucaparib",112% (inactive)
same,viability,"[7]; at 5 µM, OCI-C5x cells, with rucaparib 10 µM, 100% = cells with rucaparib alone",89.4% (active)
same,viability,"[7]; at 5 µM, OCI-C5x cells, without rucaparib",117% (inactive)
same,viability,"[7]; at 5 µM, OCI-P5x cells, with rucaparib 20 µM, 100% = cells with rucaparib alone",77.3% (active)
same,viability,"[7]; at 5 µM, OCI-P5x cells, without rucaparib",54.8% (active)
CCOCOC[C@H](C[C@H](C)C(=O)NO)NC(=O)c1ccc(Oc2ccccc2)cc1,outcome,[1],inactive
same,outcome,[3],inactive
same,outcome,[2],inactive
Cc1nnn(C)c1-c1cnc2c3ccc(C(C)(C)O)cc3n([C@H](c3ccccc3)C3CCOCC3)c2c1,AC50,[1],0.372 µM (active)
same,AC50,[3],8.33 µM (active)
CNC(=O)Cn1cc(-c2ccc3c(c2)C(F)CC32NC(=O)N(CC(=O)N(Cc3ccc(F)cc3)C(C)C(F)(F)F)C2=O)cn1 (stereo unspecified),outcome,[1],inactive
same,outcome,[3],inactive
same,outcome,[2],inactive
Cc1nc(-c2cccnc2)sc1C(=O)Nc1ccccc1-c1cn2c(CN3CCOCC3)csc2n1,outcome,[1],inactive
same,outcome,[2],inactive
c1ccc(-c2ccc(CNc3nc(-c4ccccn4)nnc3-c3ccccc3)cc2)cc1,AC50,[1],3.32 µM (active)
same,AC50,[3],10.5 µM (active)
same,IC50,[2],2.95 µM (active)
Cc1nn(Cc2ccccc2Cl)c(C)c1CN(C)CC(O)COc1ccc(Cl)cc1 (stereo unspecified),AC50,[1],20.9 µM (active)
same,AC50,[3],23.5 µM (active)
C[C@@H]1CC2C3C[C@H](F)C4=CC(=O)C=C[C@]4(C)[C@@]3(F)[C@@H](O)C[C@]2(C)[C@@]1(OC(=O)c1ccco1)C(=O)SCF (stereo partly specified),AC50,[1],20.9 µM (active)
same,outcome,[2],inactive
Nc1nccc(-c2c(-c3ccc(F)cc3)ncn2C2CCN(Cc3ccon3)CC2)n1,outcome,[1],inactive
same,outcome,[3],inactive
same,outcome,[2],inactive
COC(=O)C1C2CC3c4[nH]c5cc(OC)ccc5c4CCN3CC2CC(OC(=O)c2cc(OC)c(OC)c(OC)c2)C1OC (stereo unspecified),AC50,[1],20.9 µM (active)
same,AC50,[3],23.5 µM (active)
same,outcome,[2],inactive
CCCN(CCC)C(=O)C1=Cc2ccc(-c3ccc(C(=O)N4CCCC4)cc3)cc2N=C(N)C1,AC50,[1],20.9 µM (active)
same,AC50,[3],23.5 µM (active)
same,outcome,[2],inactive
Cc1ccc(-c2ccc(C)cn2)nc1,outcome,[1],inactive
same,outcome,[3],inactive
same,outcome,[2],inactive
CCNCc1nc2c(N)nc3ccccc3c2n1CC(C)(C)O,outcome,[1],inactive
same,outcome,[3],inactive
same,outcome,[2],inactive
COc1ccc(CNC(=O)c2cc(-c3cncc(Cl)c3)cnc2-c2ccccn2)nc1OC,outcome,[1],inactive
same,outcome,[3],inactive
same,outcome,[2],inactive
CC1CCC(n2c3cnccc3c3cnc(Nc4ccc5c(n4)CCN(C(=O)CO)C5)nc32)CC1 (stereo unspecified),outcome,[1],inactive
same,outcome,[3],inactive
same,outcome,[2],inactive
O=C(NCCCNC(=O)c1ccc[nH]c1=O)c1cc(-c2ccccc2)on1,outcome,[1],inactive
same,AC50,[3],14.8 µM (active)
same,outcome,[2],inactive
Cn1cc(-c2cc(Oc3cc(F)c(NC(=O)C4(C(=O)Nc5ccccc5)CC4)cc3F)ccn2)cn1,AC50,[1],16.6 µM (active)
same,AC50,[3],18.6 µM (active)
CN1CCN(C(=O)c2ccc3cc(CCNc4ncnc5ccc(C#N)cc45)ccc3c2)CC1,AC50,[1],23.5 µM (active)
same,AC50,[3],20.9 µM (active)
